The list shows a part of the results. Inconclusive results are not listed. Unmarked numbers belong to inactive results.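 How the source made its calls: active means compounds lowering PCK1 expression whose fitted half-maximal concentration is at most twice the top tested dose; inconclusive means flat fit with moderate opposite-direction effect, or poor fit; inactive means the rest.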
Test: suppression of PCK1 mRNA in primary hepatocytes, dose response, PGC-1a acetylation activator project, cell-based, primary mouse hepatocytes, RT-qPCR, cherry-pick (AID 743465);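 further: values are delta delta Ct of PCK1 relative to GAPDH; higher delta delta Ct means lower PCK1 expression so positive values indicate hits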
Conditions: forskolin-stimulated; series mostly up to 26 µM; PCK1 expression decrease: at the top concentration

SMILES	PCK1 expression decrease
COc1ccc(-n2nnnc2CNC(=O)c2ccc3ccccc3c2)cc1	3.44 unspecified
Cc1ccc(OCC(=O)NCCCNC(=O)c2cccnc2)cc1C	52.7 unspecified
CCCCC(=O)Nc1ccc(C(=O)NCCCn2ccnc2)cc1	19.7 unspecified
CCOc1ccccc1CN1CCN(C2CCC2)CC1CCO (centres undefined)	32.8 unspecified
CC(C)CCNc1nc(N2CCCC2)c2c(c1C#N)CCN(C)C2	96 unspecified
Cc1cc(C)c2c(-n3cccc3)c(C(=O)NNS(=O)(=O)c3ccc(F)cc3)sc2n1	9.38 unspecified
CCOC(=O)c1c(-c2ccc(C)cc2C)csc1NC(=O)CSc1nnnn1C	86.5 unspecified
CCC(C)(C)n1nnnc1C(c1ccccc1OC)N1CCSCC1 (centres undefined)	105 unspecified
O=C(NCc1ccccc1)C(c1ccccc1)N(C(=O)c1csnn1)c1ccc(F)cc1 (centres undefined)	318 unspecified [at 8 µM]
Cc1ccc(S(=O)(=O)Nc2ccc3c(c2)C(=O)N([C@@H](C)CO)C[C@@H](C)[C@H](CN(C)C(=O)Nc2cccc4ccccc24)OCCCC[C@H](C)O3)cc1	17.2 unspecified
COc1ccc(Nc2nnc(C)c3ccccc23)cc1	25.2 unspecified
CCOC(=O)c1c(NC(=O)CSc2cn(CC)c3ccccc23)sc2c1CCC2	44 unspecified
Cc1cc(C(=O)NNS(=O)(=O)c2ccccc2C(F)(F)F)nn1C(C)(C)C	43.1 unspecified
O=C(NCCC1CCCCN1S(=O)(=O)c1cccs1)C(=O)Nc1ccc(F)cc1F (centres undefined)	-10.4 unspecified
